# Screening results (PubChem)
# CaV13 ICDI inh = Disruptors of the CACNA1D IQ motif to Ca2+-dependent inactivation inhibitor domain association, primary screening, Förster resonance energy transfer in intact living …; HEK cells, CFP/YFP FRET ICDI-IQ, plate reader, 10 min; percent FRET-ratio fall versus neutral wells; inhibition, % at 12.3 µM; actives 0.098% (n = 340,000); AID 743397;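 active = mean replicate inhibition of at least 30% and at least 1% of replicates passing that level; inconclusive = only one of the two criteria is met; inactive = neither criterion is met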
# M18AAP inhibitor = PfM18AAP enzyme inhibition; AID 1822; inhibition, % at 7.35 µM; recombinant PfM18AAP, H-Glu-NHMec fluorogenic cleavage; actives 1.2% (n = 290,000);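 active = inhibition above the campaign mean inhibition over all tested compounds plus 3 SD, cut at about 28% in these data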
# IDE cell inh = inhibitors of human insulin-degrading enzyme in cells. P14735. HEK cells, FAbetaB cleavage, fluorescence polarization. inhibition, % at 5.59 µM. actives 0.41% (n = 320,000). AID 434962;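 active = percent inhibition above the average of all tested compounds plus 3 SD, set per screening campaign, cut at about 16% in these data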;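 note: IDE supplied by intact live HEK cells; FP after avidin binding of uncleaved biotin substrate so inhibition keeps polarization high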
# IDE cell activ = activators of human insulin-degrading enzyme in cells; HEK cells, FAbeta-B cleavage, fluorescence polarization; 0% vehicle, 100% cell-free pure enzyme wells; P14735; activation, % at 5.96 µM; AID 493087; actives 0.073% (n = 340,000);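 active = activation above the mean of all tested compounds plus 3 SD, set per screening campaign, cut at about 17% in these data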
# ALR inh = human ALR oxidase inhibition via reduced H2O2. P55789. actives 3.8% (n = 290,000). inhibition, % (no concentration beside the values). purified ALR, DTT oxidation, H2O2 HRP-luminol luminescence;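 active = mean replicate inhibition above about 79%, with every replicate also reaching it, limit read from the data; inconclusive = only one of the two criteria met; inactive = mean below limit and not every replicate reaching it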
# Target sequence (P55789 whole entry, looked up): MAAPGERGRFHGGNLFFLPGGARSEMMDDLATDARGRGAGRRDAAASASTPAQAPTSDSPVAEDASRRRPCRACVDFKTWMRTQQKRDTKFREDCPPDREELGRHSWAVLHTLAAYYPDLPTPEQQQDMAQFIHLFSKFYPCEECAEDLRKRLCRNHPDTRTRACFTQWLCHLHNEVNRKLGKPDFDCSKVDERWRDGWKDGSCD
# PolyA inh = inhibitors of polyadenylation in S. cerevisiae. S. cerevisiae SKY197-pL101 polyadenylation reporter, beta-gal luminescence; efflux-impaired pdr1/pdr3 knockout yeast; score 100 = 6 SD above DMSO. activity score, % at 12 µM. actives 0.02% (n = 300,000). AID 1875;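 active = lowest replicate activity score at least 50, where 100 means six control SD above control mean; inconclusive = lowest score under 50 but half or more replicates reach 50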;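 note: yeast exposed to compound for 9 h at 30 °C; higher score means more reporter readthrough which indicates perturbed polyadenylation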
# A number is an active result; . = inactive; ? = inconclusive; / = no result shown. Hits are enriched below; roughly 4.1% of the tested compounds scored in any of these assays.
SMILES,CaV13 ICDI inh,M18AAP inhibitor,IDE cell inh,IDE cell activ,ALR inh,PolyA inh
CN1C(=O)C2C(c3ccc(N(C)C)cc3)NN(Cc3ccccc3)C2C1=O (centres undefined),.,.,.,.,98.5,.
CCCCn1c2c(cc(C(=O)OC)c1=O)C(=O)CCC2,.,/,/,.,/,/
COc1ccc(NC(=S)NCCCN2CCCC2)cc1Cl,.,.,.,.,/,.
CN(C)CCCNC(=S)Nc1ccc(Oc2ccccc2)cc1,.,.,.,.,93,.
COc1ccc(CNC(=O)CN(c2cc(C)cc(C)c2)S(=O)(=O)c2c(C)noc2C)cc1,.,.,.,.,?,.
Cn1nc(-c2ccc(Cl)cc2)c2cc(C(=O)NCCCN3CCCC3)sc21,.,.,.,.,94,.
COc1ccc(NC2CCCN(C(=O)c3c(C)noc3C)C2)cc1 (centres undefined),/,.,.,.,99,.
O=C(NC(=S)Nc1ccccc1N1CCCC1)c1ccco1,.,.,.,/,?,.
Cc1cc2c3ccccc3ncn2n1,.,.,.,.,.,.
O=C(CC(=O)Nc1ccc(Br)cc1)Nc1ccc(Br)cc1,.,.,.,.,.,.
Oc1cc2c(cc1O)[C@@H](c1ccccc1)CNCC2,.,83,/,.,/,/
COc1ccc(CCc2nnc(CCC(=O)NCCc3ncccc3C)o2)cc1,.,.,.,.,.,.
Cc1cc(C)n2nc(SCC(=O)Nc3ccc(F)cc3[N+](=O)[O-])nc2n1,.,/,.,.,/,/
O=C(NNC(=S)NCc1ccccc1)c1cccc([N+](=O)[O-])c1,.,.,.,.,.,.
COc1cc(/C=C(/NC(C)=O)C(=O)O)cc(Cl)c1OCc1ccc(Br)cc1,.,.,.,.,95,.
COc1nccnc1NS(=O)(=O)c1ccc(NC(=S)NC(=O)c2ccccc2)cc1,.,.,.,.,87,.
CN(C)C(CNC(=O)c1cc2ccccc2o1)c1ccco1 (centres undefined),.,/,.,.,.,/
COc1ccc(-c2cc(C(F)(F)F)nc(S(=O)(=O)CCC(=O)N3CCOCC3)n2)cc1,/,.,.,.,90,.
CCN(CC)CCn1c2ccccc2c2nc3ccc([N+](=O)[O-])cc3cc21,.,.,.,/,.,.
O=C(c1ccc(Cl)cc1)N1CCN(c2cccc3[nH]ccc23)CC1,.,.,.,.,97,.
O=C(c1ccccc1)c1ccc(OC(=O)C2CCCCC2)cc1,.,.,.,.,.,.
O=C(O)/C=C/C(=O)Nc1ccc(C2(c3ccc(NC(=O)/C=C/C(=O)O)cc3)c3ccccc3-c3ccccc32)cc1,.,.,.,.,97.7,.
COCCNC(=O)c1cc2c(-c3ccc(Cl)cc3)nn(C)c2s1,?,.,.,.,92,.
O=C(NCCc1ccccc1)C1C(=O)Nc2ccccc2C(=O)N1C1CCCCC1 (centres undefined),.,/,/,/,/,/
CC1(C)Oc2ccc3ccc(=O)oc3c2/C(=C/NNC(N)=S)C1=O,.,.,.,.,88,.
SMILES,CaV13 ICDI inh,M18AAP inhibitor,IDE cell inh,IDE cell activ,ALR inh,PolyA inh
Cc1ccc(/C(C#N)=C\c2ccc(N3CCOCC3)o2)cc1,.,.,.,.,.,.
OC1CCN(C(=S)Nc2ccc(Nc3ccccc3)cc2)CC1,.,.,.,.,99.1,.
CCOC(=O)N1CCN=C1SCc1ccc(Cl)c(Cl)c1,.,.,.,.,99,.
CSCCC(N=C1NS(=O)(=O)c2ccccc21)C(=O)N1CCCC(C(N)=O)C1 (centres undefined),.,/,.,.,.,.
CC(C(Sc1ccccc1N)c1ccccc1)[N+](=O)[O-] (centres undefined),.,31,.,.,?,.
Cc1ccc(C(=O)CSc2nc(N)cc(=O)[nH]2)cc1,.,.,.,.,99,.
COc1ccccc1/C=C/C=N/n1c(-c2cc(C)[nH]n2)n[nH]c1=S,.,.,.,.,?,.
O=C(c1ccc2c(c1)OCO2)N1CCN(c2ccc(F)cc2)CC1,.,.,.,.,97,.
O=C(Cc1ccc(NC(=O)C2CCN(C(=O)C3CCC3)CC2)cc1)Nc1cccc(C(=O)N2CCCCC2)c1,.,/,/,.,/,/
O=C(O)CN1CCN(Cc2cccc(Cl)c2)C1=O,.,.,.,.,.,.
CC(C)C[C@H]1CNC(=S)N1C[C@H]1CCCN1C[C@H](Cc1ccc(O)cc1)N1C[C@H](CC(C)C)N(CC2CCCCCC2)C1=S,.,/,/,/,/,/
COc1ccc(/C=C2\SC(=S)N(CC3CCCO3)C2=O)cc1 (centres undefined),.,.,.,.,.,.
Nc1nc(C(=O)N2CCOCC2)nn1C(=O)c1ccc(Cl)cc1,.,.,.,.,86.2,.
O=C(NN1C(=O)/C(=C/c2cccs2)SC1=S)c1ccncc1,.,.,.,.,.,.
O=S(=O)(Nc1ccc(N2CCCCC2)cc1)c1ccccc1F,.,.,.,/,99,.
CC[C@@]1(c2cccc(C)c2)C(=O)N(C(=O)OC)N1C(=O)OC,.,.,.,.,83,.
Cn1c(CNC(=O)c2ccco2)nnc1SCC(=O)c1ccc(F)cc1,.,.,.,.,85.7,.
CC(C)(C)c1ccc(S(=O)(=O)/N=C2\C=C(NS(=O)(=O)c3ccccc3)C(=O)c3ccccc32)cc1,.,.,.,.,.,.
NC(=O)NC(=O)CC1S/C(=N/N=C2\CSC(=O)N2)NC1=O (centres undefined),.,.,.,.,85.1,.
CC(C)(C)c1nnc2sc(SCC(=O)c3cccs3)nn2c1=O,.,.,.,.,98,.
COCC(=O)N(Cc1cc2cc(C)ccc2[nH]c1=O)c1cccc(C)c1C,.,.,.,.,82.0,.
CCOC(=O)Cn1nc(C)n(-c2ccc(F)cc2)c1=O,.,.,.,.,.,.
NC(=O)CSc1cn(CCNC(=O)c2cccs2)c2ccccc12,.,/,.,.,98,.
COc1cc2c(cc1OC)C1=CC(=O)C(=O)N1C(C)(C)C2,.,.,.,.,.,.
CC(=O)Nc1ccc(N2CCCCC2)c(C(=O)Nc2cccc(C)c2)c1,.,.,.,.,97.4,.
SMILES,CaV13 ICDI inh,M18AAP inhibitor,IDE cell inh,IDE cell activ,ALR inh,PolyA inh
NC(=O)c1cc(N)ccc1N1CCCC1,.,.,.,.,83,.
Cc1ccc(N(CC(=O)NCc2ccc3c(c2)OCO3)S(=O)(=O)c2c(C)noc2C)cc1,.,.,.,.,97.3,.
Cc1[nH]c2ccccc2c1/C=C(\C#N)S(=O)(=O)c1ccccc1,.,.,.,.,97,.
CC(C)NC(=O)NC(=O)CSc1nncs1,.,.,.,.,.,.
OCCC1CN(Cc2cccc3c2OCO3)CCN1C1CCCCC1 (centres undefined),.,.,.,.,.,.
CN(C)c1ccc(/C=N/Nc2cccc(C(=O)O)c2)cc1,.,.,.,.,99,.
CCn1c(SCC(=O)Nc2ccccc2Cl)nnc1C1CC1,.,.,.,.,.,.
CC1CCCCC1NC(=O)COC(=O)c1c2c(nc3ccccc13)/C(=C\c1ccco1)CC2 (centres undefined),.,/,/,.,/,/
COc1ccccc1NC(=S)N/N=C/c1ccc(O)cc1,.,.,.,.,/,.
CC(C)(C)c1ccc(C(=O)CC(Sc2ccc(Cl)cc2)C(=O)O)cc1 (centres undefined),.,.,.,.,98.0,.
COC(=O)c1ccc(/C=C(\C#N)c2ccccn2)cc1,.,.,.,.,.,.
